Measurements taken from PubChem BioAssay AID1159580 (chemical genetic matrix, 2015).
The whole screen tested about 5,500 compounds, of which about 2,000 (36%) were called active. Inconclusive results (about 18%) are left out. Rule as the data show it: active = normalized growth mostly below about 0.91 (no sharp cut-off); inconclusive = no clear call, values can overlap the other calls; inactive = mostly above about 0.92. The list shows a part of the results.

Assay: chemical genetic growth profiling, strain panel (AID 1159580);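 also: tested at 20 µM; growth read once vehicle control cultures reached saturation at 30 °C; 1 = growth at the plate median or of vehicle wells; lower values mean less growth of the strain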
Settings: growth OD

Measured: normalized growth

COC(=O)CCC(C)[C@H]1CCC2C3C(C[C@H](O)[C@@]21C)[C@@]1(C)CC[C@@H](O)C[C@H]1C[C@H]3O (stereo not given in full)
inactive: S. cerevisiae deletion strains, locus YJR075W, strain HOC1, stronger effect = lower value 0.986 | S. cerevisiae deletion strains, locus YKL009W, strain mrt4, stronger effect = lower value 1.02 | S. cerevisiae deletion strains, locus YKL068W, stronger effect = lower value 1 | S. cerevisiae deletion strains, locus YKL085W, strain MDH1 (second series), stronger effect = lower value 1.01 | S. cerevisiae deletion strains, locus YKL085W, strain MDH1, stronger effect = lower value 1.01 | S. cerevisiae deletion strains, locus YKL160W, strain elf1, stronger effect = lower value 1.03 | S. cerevisiae deletion strains, locus YKR001C, strain vps1, stronger effect = lower value 1 | S. cerevisiae deletion strains, locus YKR026C, strain gcn3, stronger effect = lower value 1.03 | S. cerevisiae deletion strains, locus YKR091W, strain srl3, stronger effect = lower value 1.01 | S. cerevisiae deletion strains, locus YLL001W, strain dnm1, stronger effect = lower value 1.03 | S. cerevisiae deletion strains, locus YLL026W, stronger effect = lower value 1.01 | S. cerevisiae deletion strains, locus YLL041C, strain sdh2, stronger effect = lower value 1.01 | S. cerevisiae deletion strains, locus YLR027C, strain aat2, stronger effect = lower value 1.01 | S. cerevisiae deletion strains, locus YLR039C, strain RIC1, stronger effect = lower value 1.13 | S. cerevisiae deletion strains, locus YLR058C, strain SHM2, stronger effect = lower value 1.01 | S. cerevisiae deletion strains, locus YLR102C, strain apc9, stronger effect = lower value 1.03 | S. cerevisiae deletion strains, locus YLR113W, strain HOG1, stronger effect = lower value 0.975 | S. cerevisiae deletion strains, locus YLR221C, strain rsa3, stronger effect = lower value 1.02 | S. cerevisiae deletion strains, locus YLR258W, strain gsy2, stronger effect = lower value 1.03 | S. cerevisiae deletion strains, locus YLR262C, strain YPT6 (second series), stronger effect = lower value 1.02 | S. cerevisiae deletion strains, locus YLR262C, strain YPT6, stronger effect = lower value 1.09 | S. cerevisiae deletion strains, locus YLR268W, strain sec22, stronger effect = lower value 1.01 | S. cerevisiae deletion strains, locus YLR320W, strain mms22, stronger effect = lower value 1.04 | S. cerevisiae deletion strains, locus YLR330W, strain CHS5, stronger effect = lower value 1.01 | S. cerevisiae deletion strains, locus YLR342W, strain FKS1 (second series), stronger effect = lower value 1.02 | S. cerevisiae deletion strains, locus YLR342W, strain FKS1, stronger effect = lower value 1.01 | S. cerevisiae deletion strains, locus YLR357W, strain rsc2, stronger effect = lower value 1.03 | S. cerevisiae deletion strains, locus YLR370C, strain arc18, stronger effect = lower value 1.01 | S. cerevisiae deletion strains, locus YLR371W, strain rom2, stronger effect = lower value 1.02 | S. cerevisiae deletion strains, locus YLR384C, strain iki3, stronger effect = lower value 1 | S. cerevisiae deletion strains, locus YLR418C, strain cdc73, stronger effect = lower value 0.932 | S. cerevisiae deletion strains, locus YML016C, strain PPZ1, stronger effect = lower value 1.04 | S. cerevisiae deletion strains, locus YML032C, strain rad52, stronger effect = lower value 1.01 | S. cerevisiae deletion strains, locus YML120C, strain ndi1, stronger effect = lower value 1.02 | S. cerevisiae deletion strains, locus YML124C, strain tub3, stronger effect = lower value 1.02 | S. cerevisiae deletion strains, locus YMR058W, strain fet3, stronger effect = lower value 1.02 | S. cerevisiae deletion strains, locus YMR078C, strain ctf18, stronger effect = lower value 1.04 | S. cerevisiae deletion strains, locus YMR125W, strain sto1, stronger effect = lower value 1.03 | S. cerevisiae deletion strains, locus YMR129W, stronger effect = lower value 1.01 | S. cerevisiae deletion strains, locus YMR205C, strain PFK2, stronger effect = lower value 1.02 | S. cerevisiae deletion strains, locus YMR223W, strain ubp8, stronger effect = lower value 0.996 | S. cerevisiae deletion strains, locus YMR231W, strain pep5, stronger effect = lower value 1.01 | S. cerevisiae deletion strains, locus YMR263W, strain SAP30, stronger effect = lower value 1.01 | S. cerevisiae deletion strains, locus YMR307W, strain GAS1, stronger effect = lower value 0.86 | S. cerevisiae deletion strains, locus YNL067W, strain RPL9B, stronger effect = lower value 1 | S. cerevisiae deletion strains, locus YNL071W, strain lat1, stronger effect = lower value 1.01 | S. cerevisiae deletion strains, locus YNL128W, strain TEP1, stronger effect = lower value 1.02 | S. cerevisiae deletion strains, locus YNL153C, strain GIM3, stronger effect = lower value 0.988 | S. cerevisiae deletion strains, locus YNL183C, strain NPR1, stronger effect = lower value 0.955 | S. cerevisiae deletion strains, locus YNL209W, strain ssb2, stronger effect = lower value 1.02 | S. cerevisiae deletion strains, locus YNL233W, strain BNI4, stronger effect = lower value 0.957 | S. cerevisiae deletion strains, locus YNL248C, strain rpa49, stronger effect = lower value 1.04 | S. cerevisiae deletion strains, locus YNL250W, strain rad50, stronger effect = lower value 1.01 | S. cerevisiae deletion strains, locus YNL271C, strain bni1, stronger effect = lower value 1.02 | S. cerevisiae deletion strains, locus YNL298W, strain CLA4, stronger effect = lower value 0.993 | S. cerevisiae deletion strains, locus YNL307C, strain MCK1, stronger effect = lower value 1.03 | S. cerevisiae deletion strains, locus YNL322C, strain KRE1 (second series), stronger effect = lower value 1.03 | S. cerevisiae deletion strains, locus YNL322C, strain KRE1, stronger effect = lower value 1.02 | S. cerevisiae deletion strains, locus YNR049C, strain mso1, stronger effect = lower value 1.01 | S. cerevisiae deletion strains, locus YNR052C, strain pop2, stronger effect = lower value 1.01 | S. cerevisiae deletion strains, locus YOL006C, strain TOP1, stronger effect = lower value 0.974 | S. cerevisiae deletion strains, locus YOL012C, strain htz1 0.777 | S. cerevisiae deletion strains, locus YOL147C, strain pex11, stronger effect = lower value 1.03 | S. cerevisiae deletion strains, locus YOR001W, strain rrp6, stronger effect = lower value 0.985 | S. cerevisiae deletion strains, locus YOR061W, strain CKA2, stronger effect = lower value 1.04 | S. cerevisiae deletion strains, locus YOR069W, strain VPS5, stronger effect = lower value 1.06 | S. cerevisiae deletion strains, locus YOR070C, strain gyp1, stronger effect = lower value 0.995 | S. cerevisiae deletion strains, locus YOR080W, strain dia2, stronger effect = lower value 1.01 | S. cerevisiae deletion strains, locus YOR083W, strain WHI5, stronger effect = lower value 1.03 | S. cerevisiae deletion strains, locus YOR106W, strain vam3, stronger effect = lower value 1.01 | S. cerevisiae deletion strains, locus YOR136W, strain idh2, stronger effect = lower value 1.02 | S. cerevisiae deletion strains, locus YOR144C, strain elg1, stronger effect = lower value 1.02 | S. cerevisiae deletion strains, locus YOR184W, strain ser1, stronger effect = lower value 0.986 | S. cerevisiae deletion strains, locus YOR231W, strain MKK1, stronger effect = lower value 0.991 | S. cerevisiae deletion strains, locus YOR265W, strain rbl2, stronger effect = lower value 1.01 | S. cerevisiae deletion strains, locus YOR270C, strain vph1, stronger effect = lower value 0.913 | S. cerevisiae deletion strains, locus YOR290C, strain snf2, stronger effect = lower value 0.977 | S. cerevisiae deletion strains, locus YOR316C, strain cot1, stronger effect = lower value 1.03 | S. cerevisiae deletion strains, locus YPL051W, strain arl3, stronger effect = lower value 1.01 | S. cerevisiae deletion strains, locus YPL078C, strain atp4, stronger effect = lower value 1.03 | S. cerevisiae deletion strains, locus YPL106C, strain sse1, stronger effect = lower value 1.05 | S. cerevisiae deletion strains, locus YPL240C, strain hsp82, stronger effect = lower value 1 | S. cerevisiae deletion strains, locus YPL241C, strain CIN2, stronger effect = lower value 1.02 | S. cerevisiae deletion strains, locus YPL256C, strain CLN2, stronger effect = lower value 0.981 | S. cerevisiae deletion strains, locus YPR119W, strain clb2, stronger effect = lower value 1.03 | S. cerevisiae deletion strains, locus YPR141C, strain kar3, stronger effect = lower value 1.03 | S. cerevisiae deletion strains, locus YPR163C, strain tif3, stronger effect = lower value 1.03 | S. cerevisiae deletion strains, locus YPR167C, strain met16, stronger effect = lower value 1.03 | S. cerevisiae deletion strains, strain wtn01, stronger effect = lower value 1.01 | S. cerevisiae strains, strain wild type, stronger effect = lower value 1.02
